# ClpP mod – qHTS Assay for Activators of ClpP; ATP-dependent Clp protease proteolytic subunit (Bacillus subtilis (strain 168)), P80244; purified B. subtilis ClpP, FRET peptide cleavage, 20 min; Potency, µM (highest dose often 57.5 µM), without a hit: top-dose activity change, negative = active; 340,000 compounds, 1.9% hits; AID 651965, 2013; active = well fitted falling curve with a large enough effect; inconclusive = small, poorly fitted or top-dose-only effect; inactive = no such curve, though single readings can be large or run the other way; note: the source files actives as falling curves though it sought activators and does not explain the sign; nearly all actives have a fitted effect of over 65% in size
# Target sequence (P80244 whole entry, looked up): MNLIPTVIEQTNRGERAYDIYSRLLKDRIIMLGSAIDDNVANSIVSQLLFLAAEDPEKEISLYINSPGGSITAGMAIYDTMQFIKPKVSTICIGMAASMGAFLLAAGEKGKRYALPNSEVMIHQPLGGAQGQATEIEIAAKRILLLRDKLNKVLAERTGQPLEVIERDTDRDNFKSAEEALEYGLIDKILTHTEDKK
#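 ClpP 10 microg/mL final, pH 8 Tris/KCl buffer with BSA, glycerol, Tween-20; compound pinned in; FRET-FV substrate; RT 20 min; Ex320/Em430; ΔFRET vs ADEP 5.8 microM, DMSO, no enzyme.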
# RORg inh – blocks mouse ROR gamma transcriptional activity; P51450; Drosophila S2 Gal4-RORgamma UAS-luciferase reporter, 20 h; Potency, µM (titrated, usually from 53.6 µM), without a hit: at the highest dose activity change, negative = inhibition, most hits filed as inhibitors; 310,000 compounds, 5.4% hits; AID 2551; note: % is set by controls: 0 for no effect and ±100 for the full control effect; nearly all actives have a fitted effect of over 60% in size
# Target sequence (P51450 whole entry, looked up, the tested form may be a part): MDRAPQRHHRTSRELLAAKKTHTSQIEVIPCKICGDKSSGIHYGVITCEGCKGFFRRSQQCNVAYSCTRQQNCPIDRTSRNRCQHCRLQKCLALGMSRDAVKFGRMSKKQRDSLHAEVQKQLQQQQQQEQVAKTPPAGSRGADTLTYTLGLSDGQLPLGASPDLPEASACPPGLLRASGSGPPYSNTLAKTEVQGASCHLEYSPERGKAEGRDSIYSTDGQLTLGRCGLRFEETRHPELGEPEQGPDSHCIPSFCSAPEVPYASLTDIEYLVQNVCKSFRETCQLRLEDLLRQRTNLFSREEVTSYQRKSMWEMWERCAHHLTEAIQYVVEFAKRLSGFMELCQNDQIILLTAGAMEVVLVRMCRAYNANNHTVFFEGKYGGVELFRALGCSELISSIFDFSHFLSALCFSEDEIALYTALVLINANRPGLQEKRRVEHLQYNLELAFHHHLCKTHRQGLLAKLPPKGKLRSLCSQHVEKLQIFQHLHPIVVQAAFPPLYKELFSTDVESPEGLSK
#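 Luciferase reporter read in Schneider cells carrying Gal4-RORγ (mouse) and UAS-Photinus luciferase; cells given compound 1 h before 700 uM copper sulfate induction, then incubated 20 h at ambient temperature.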
# Gal4-VP16 FLuc – Gal4-VP16 reporter inhibition counter-screen | 310,000 compounds, 3.5% hits | Potency, µM (series often up to 53.6 µM), for inactives: top-dose activity, negative = inhibition, actives largely listed as inhibitors | Drosophila S2 Gal4-VP16 UAS-luciferase, luminescence, 20 h | AID 2546;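 note: Gal4-VP16 expression switched on by copper sulfate through the metallothionein promoter; % is set by controls: 0 for no effect and ±100 for the full control effect; nearly all actives have a fitted effect of over 50% in size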
# Sfp PPTase inh – blocks B. subtilis Sfp PPTase activity. Biochemical Sfp PPTase activity, qHTS. Potency, µM, without a hit: largest response in the series, negative = inhibition, most hits filed as inhibitors. 310,000 compounds, 3.5% hits. AID 1490;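 note: the enzyme is Sfp with the accession as filed and its product quenches rhodamine fluorescence; 0% = enzyme reaction without inhibitor and -100% = no enzyme wells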
#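 Step 1, compound plus 15 nM Sfp-PPTase, 15 min, room temperature. Step 2, add rhodamine-CoA (5 uM) and BHQ-2-YbbR (12.5 uM). Step 3, read 525/598 nm fluorescence at 0 and 30 min.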
# PINK1 modulator – changes PINK1 expression. PINK1 immunofluorescence, high-content cytometry, 24 h. Potency, µM (highest dose often 76.6 µM), without a hit: at the top dose activation (PINK1 increase), most hits filed as activators. 410,000 compounds, 0.2% hits. AID 624263; active = well fitted activation curve with a large enough effect; inconclusive = small, poorly fitted or top-dose-only effect; cell line not stated here; note: % of control where 0% means no effect; nearly all actives have a fitted effect of over 65% in size
#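 Readout is PINK1 immunofluorescence, quantified alongside mitochondrial, cell and nuclear markers by laser-scanning microplate cytometry. Cells from a stable line were exposed to compound titrations (5 concentrations) for 24 hours, with CCCP controls.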
# Epigenetic reg – regulators of epigenetic silencing causing reporter derepression in mouse cells; murine LDR cells, GFP reporter derepression, 30 h; Potency, µM (doses to about 53.9 µM), for inactives: at the top dose GFP activation, hits mostly activators; 280,000 compounds, 0.2% hits; AID 1865; note: % of control where 0% means no effect; nearly all actives have a fitted effect of over 60% in size
#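 Derepression of a silenced CMV-GFP reporter in murine LDR cells is scored by enumerating GFP-positive cells with a laser-scanning microplate cytometer after 30 hours of treatment at 37 C.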
# An asterisk follows results filed as active; ? = inconclusive; . = no result given; [ ] = remark or other dose. This is a sample that favours compounds with a hit; in the whole collection about 8.1% have one here. Unless noted, calls come from the whole dose curve; as a rule, active = well fitted curve in the direction sought with a large enough effect; inconclusive = small, poorly fitted or top-dose-only effect, or another doubt; inactive = no such curve, though single readings can be large; an effect the other way counts as inactive or inconclusive. Potency is the fitted concentration of half-maximal effect.
SMILES,ClpP mod,RORg inh,Gal4-VP16 FLuc,Sfp PPTase inh,PINK1 modulator,Epigenetic reg
Cc1sc(NC(=O)Nc2ccccc2)c(C(N)=O)c1C,1%,-11%,?,20µM*,-1%,-3%
Cc1ccc(NC2=C(Cl)C(=O)OC2OC(=O)c2ccco2)c(C)c1 (centres undefined),-3%,.,.,.,2%,.
Cc1nn(C)c2c1c(-c1ccccc1)cc(=O)n2Cc1c(F)cccc1Cl,-28%,.,.,.,1%,0%
CCCOc1ccc(-c2cc(C(=O)NCC3CCCO3)c3ccccc3n2)cc1 (centres undefined),.,26%,-8%,-10%,7%,-2%
O=C(CN1CCc2ccccc2C1)c1cccs1,-4%,4%,-3%,56µM*,-1%,8%
CCOc1ccc(NC(=O)CCn2cccn2)cc1,-1%,.,.,.,0%,0%
Cc1ccc(Cl)cc1NC(=O)c1oc2ccc(S(=O)(=O)N3CCC4(CC3)OCCO4)cc2c1C,4%,.,.,.,3%,2%
Cc1ccccc1-c1cn(-c2ccccc2)c(=S)[nH]1,.,3.2µM*,10µM*,?,1%,.
COC(=O)c1ccccc1NC(=S)NC(=O)c1ccccc1C,-1%,7.9µM*,?,-3%,-6%[38.3 µM],-2%
Cc1ccc(N(CCC#N)C(=O)CSc2nc3ccccc3c(=O)[nH]2)cc1,-2%,.,.,.,0%,.
S=C(NC1CCCCC1)NN(c1ccccc1)c1ccccc1,-1%,2.5µM*,5.6µM*,5%,8%,-3%
CO/N=C(/C(=O)N[C@@H]1C(=O)N2C(C(=O)O)=C(C[n+]3ccc(N)n3CCO)CS[C@H]12)c1csc(N)n1,.,8%,-4%,?,.,.
O=c1[nH]c(CNCc2cccnc2)nc2ccccc12,.,-29%,-22%,25µM*,0%,1%
Cc1cc(Br)cc(C)c1NC(=S)NC(=O)CC(C)C,-1%,4.5µM*,7.9µM*,18%,0%,1%
COc1ccc(-n2c(/C=C/c3c(C)[nH]c4ccccc34)nc3ccccc3c2=O)cc1,-4%,.,.,.,13%,10µM*
Cc1ccc(C2=NN(C(=O)CCC(=O)O)C(c3cn(-c4ccccc4)nc3-c3ccc(C)cc3)C2)cc1 (centres undefined),-30%,30%,-4%,89µM*,0%,-7%
COc1cccc(C(=O)NC(=S)Nc2ccccc2N2CCOCC2)c1,0%,4µM*,6.3µM*,7%,4%,.
COc1ccc(OC)c(C2CC(=O)NC(SC)=C2C#N)c1 (centres undefined),0%,-24%,-2%,0%,-1%,1%
COc1cccc(CNc2nc3ccccc3n2CCN2CCCCC2)c1,1%,-34%[10 µM],4%,0%,5%[38.3 µM],-4%
CCOC(=O)N1N=C(c2ccc(OC)cc2)CC1(O)C(F)(F)F (centres undefined),0%,?,?,-2%,1%,-3%
O=C(CSCc1ccc(Cl)cc1)Nc1cc([N+](=O)[O-])ccc1O,.,?,?,-7%,14µM*,1%
Cc1cc2nc3c(nc2cc1C)C(O)=C3O,-3%,-7%,-5%,79µM*,1%,1%
CCN1CCN(c2nnc(-c3ccccc3)c3ccccc23)CC1,3%,-20%,0%,15%,3%,.
COc1ccc(C(=O)Nc2cc(C)on2)c(OC)c1,-3%,-32%,-17%,16%,3%,.
CCc1ccccc1NC(=O)CSc1ncc(S(=O)(=O)c2ccccc2)c(N)n1,-2%,.,.,.,0%,0%
SMILES,ClpP mod,RORg inh,Gal4-VP16 FLuc,Sfp PPTase inh,PINK1 modulator,Epigenetic reg
S=c1[nH]nc(-c2ccccn2)n1/N=C/c1ccc(Cl)c(Cl)c1,.,7.1µM*,-23%,0%,-1%,0%
O=C(c1ccc2c(=O)n(C3CCCC3)c(=S)[nH]c2c1)N1CCCCCC1,.,1.3µM*,1µM*,-3%,4%,0%
CCCCNC(=S)NNC(=O)CCn1nc(C)c(Br)c1C,-2%,0.63µM*,2.8µM*,6%,6%[38.3 µM],-1%
Cc1cccc(N2C(S)=C(C#N)C(=O)NC2c2cccs2)c1 (centres undefined),-1%,?,?,32µM*,7%,1%
C[C@H](NC(=O)OC(C)(C)C)c1nnc(SCC(=O)Nc2cccc(Cl)c2)o1,-1%,6%,-9%,6%,-1%,.
COC(=O)CSC1=C(C#N)C(c2ccccc2F)CC(=O)N1 (centres undefined),2%,14%,-1%,?,7%,-1%
CCc1ccc(-n2c(N3CCN(c4cccc(C)c4C)CC3)nc3ccccc3c2=O)cc1,?,.,.,.,0%,-2%
Cc1ccc(NC(=S)N/N=C2\CC(C)(C)Oc3ccc(O)cc32)cc1,-24%,5.6µM*,5µM*,30%,3%,0%
COc1cc(NS(=O)(=O)c2ccc(NC(=S)NC(=O)c3sc4cc(F)ccc4c3Cl)cc2)nc(OC)n1,-5%,-39%,12%,50µM*,2%,0%
Cc1nc(NC2CCCCC2)c2nc(-c3ccccc3)n(CCN3CCCCC3)c2n1,.,-4%,-10%,12%,.,0%
COc1ccc(O)c(/C=N/NC(=O)CSc2nnc(C)n2-c2ccccc2)c1,-1%,7.9µM*,-29%,25%,3%,-1%
Cc1ccc(C)c(N2CCN(CCCNC(=O)C3COc4ccccc4C3)CC2)c1 (centres undefined),-1%,.,.,.,6%,-2%
COc1cccc2c1Oc1ncccc1N(c1ccc(C(=O)NCc3cccc(C)c3)s1)C2,32µM*,.,.,.,-2%,3%
O=C(Nc1ccc2[nH]c(=S)sc2c1)Nc1ccccc1F,2%,8%,-8%,?,2%,2%
COc1ccc(CCNC(=O)c2ccc3c(c2)N(Cc2cc(C)ccc2C)C(=O)c2ccccc2S3=O)cc1OC (centres undefined),-6%,.,.,.,-1%,-1%
COc1ccc(-c2cc(C(=O)N3CCOCC3)no2)cc1,.,10µM*,?,8%,0%,.
C=CCn1c(-c2ccc(OC)c(OC)c2)n[nH]c1=S,-28%,3.2µM*,?,79µM*,-1%,2%
O=C(NCc1ccco1)c1cnn2c(C(F)(F)F)cc(-c3ccccc3)nc12,2%,16µM*,11µM*,25µM*,8%[38.3 µM],3%
CCOC(=O)c1ccc(NC(=O)c2cccc3c2C(=O)N(CC2CCCO2)C3)cc1 (centres undefined),-6%,-3%,-3%,-31%,-1%,.
CCC(=O)NC(=S)Nc1c(C)cc(Br)cc1C,.,3.2µM*,7.1µM*,20%,-1%,1%
O=C(CSCc1ccccc1Cl)N1CCN(c2ccccn2)CC1,32µM*,?,?,?,0%[38.3 µM],-1%
COC(=O)c1cc(NC(=O)CSC2=NCCS2)cc(C(=O)OC)c1,25µM*,-17%,7%,0%,0%,0%
COc1ccccc1Nc1nn2c(=O)c3ccc(C(=O)NC4CCC(C)CC4)cc3nc2s1 (centres undefined),2%,.,.,.,-3%,0%
